From ChEMBL document CHEMBL3433997, “St. Jude Leishmania screening dataset” (2016)

Columns and labels:
Format in all cases: functional
[1] = biological target: Solute carrier family 2, facilitated glucose transporter member 1 (Homo sapiens) (UniProt P11166); experiment: ST_JUDE_LEISH: Cytotoxicity at 2uM final concentration against transgenic Leishmania Mexicana promastigotes LmGLUT1 that are glucose transport deficient and complemented with the human glucose transporter GLUT1. Activity is measured by DNA content using SYBR green in vitro
[2] = biological target: Hexose transporter 1 (Plasmodium falciparum) (UniProt O97467); experiment: ST_JUDE_LEISH: Cytotoxicity at 2uM final concentration against transgenic Leishmania Mexicana promastigotes LmPfHT that are glucose transport deficient and complemented with the Plasmodium falciparum hexose transporter. Activity is measured by DNA content using SYBR green in vitro
[3] = biological target: Glucose transporter (Leishmania mexicana) (UniProt O61059); experiment: ST_JUDE_LEISH: Cytotoxicity at 2uM final concentration against transgenic Leishmania Mexicana promastigotes LmGT2 that are glucose transport deficient and complemented with the L. Mexicana glucose transporter 2. Activity is measured by DNA content using SYBR green in vitro

Solute carrier family 2, facilitated glucose transporter member 1 (Homo sapiens), sequence (P11166 whole entry): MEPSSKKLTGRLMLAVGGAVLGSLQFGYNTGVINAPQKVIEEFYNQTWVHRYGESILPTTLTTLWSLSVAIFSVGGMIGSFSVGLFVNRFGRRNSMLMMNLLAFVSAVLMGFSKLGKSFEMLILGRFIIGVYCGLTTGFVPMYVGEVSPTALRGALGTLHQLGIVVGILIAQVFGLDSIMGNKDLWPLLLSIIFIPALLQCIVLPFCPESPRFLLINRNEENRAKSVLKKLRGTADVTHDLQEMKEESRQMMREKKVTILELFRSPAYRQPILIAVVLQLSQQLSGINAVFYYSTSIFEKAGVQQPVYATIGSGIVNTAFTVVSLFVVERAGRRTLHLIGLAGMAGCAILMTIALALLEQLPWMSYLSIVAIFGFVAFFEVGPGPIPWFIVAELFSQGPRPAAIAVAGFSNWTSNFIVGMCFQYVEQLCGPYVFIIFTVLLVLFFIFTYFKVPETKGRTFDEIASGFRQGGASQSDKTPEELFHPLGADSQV

SMILES: c1cc(CNCC2CCCO2)cc(-c2cccc(-c3nc4ccccc4[nH]3)c2)c1 (stereo not given)
- inhibition [1]: 1.58%
- inhibition [2]: 1.76%
- inhibition [3]: -0.18%

SMILES: COc1ccc2nccc([C@@H](O)CN3CCC(NC(=O)/C=C/c4cccc(NC(C)=O)c4)CC3)c2c1
- inhibition [1]: 3.71%
- inhibition [2]: 3.46%
- inhibition [3]: 4.66%

SMILES: CC(C)NCc1ccc(-c2ccc(CN3CCCC(c4ccccc4)C3)cc2)c(C(=O)NC2Cc3ccccc3C2)c1 (stereo not given)
- inhibition [1]: 16.8%
- inhibition [2]: 17.4%
- inhibition [3]: 11%

SMILES: CC(C)CCN1CCC(Oc2ccc(NC(=O)c3ccccc3)cc2Cl)CC1
- inhibition [1]: 1.25%
- inhibition [2]: 3.09%
- inhibition [3]: 2.86%

SMILES: COc1ccc2[nH]c(C)cc(=NN=Cc3cccc(Cl)c3)c2c1
- inhibition [1]: -0.18%
- inhibition [2]: 4.08%
- inhibition [3]: -1.05%

SMILES: CON=Cc1sc(CNCCCN=c2cc(O)c3ccccc3[nH]2)c(C)c1Br
- inhibition [1]: 4.13%
- inhibition [2]: 4.13%
- inhibition [3]: 3.41%

SMILES: CC(C)(C)C1CCc2onc(C(=O)Nc3cc(Cl)ccc3O)c2C1 (stereo not given)
- inhibition [1]: 7.15%
- inhibition [2]: 5.86%
- inhibition [3]: 4.8%

SMILES: CC1CCCCN1CCCNc1ncc2c(-c3ccc(NC(=O)Nc4cc(C(F)(F)F)ccc4F)c(F)c3)nn(C)c2n1 (stereo not given)
- inhibition [1]: 1.38%
- inhibition [2]: -0.99%
- inhibition [3]: 0.83%

SMILES: Cc1ccc(CNc2cc(C(F)(F)F)nc(-c3ccc(S(C)(=O)=O)cc3)n2)cc1
- inhibition [1]: 9.86%
- inhibition [2]: 11.2%
- inhibition [3]: 9.59%

SMILES: COc1ccc(NC(=O)Nc2cccc(-c3cccc(-c4nc5cccc(C)c5[nH]4)c3)c2)cc1
- inhibition [1]: -1.25%
- inhibition [2]: -0.57%
- inhibition [3]: -1.79%

SMILES: O=C(Nc1cccc(Oc2ccccc2)c1)N[C@H]1CCN(Cc2ccc(OCCCN3CCCCC3)cc2)C1
- inhibition [1]: 3.58%
- inhibition [2]: 5.18%
- inhibition [3]: 6.98%

SMILES: CCCCN(CCCC)CCNC(=O)c1cc(OC(F)(F)F)ccc1O
- inhibition [1]: 1%
- inhibition [2]: 0.8%
- inhibition [3]: 0.03%

SMILES: CN(C)CCCSc1ccccc1NC(=O)C=Cc1ccccc1
- inhibition [1]: 5.73%
- inhibition [2]: 7.21%
- inhibition [3]: 6.85%

SMILES: CCN(CC)CCCC(C)Nc1c(-c2ccc(OC)cc2)cnc2ccccc12 (stereo not given)
- inhibition [1]: 2.85%
- inhibition [2]: 3.79%
- inhibition [3]: 0.36%

SMILES: O=C(/C=C/c1ccc(Cl)cc1Cl)N1CCC(CCN2CCC(c3c[nH]c4ccccc34)CC2)CC1
- inhibition [1]: 3.54%
- inhibition [2]: 4.28%
- inhibition [3]: 5.09%

SMILES: O=C(Nc1ccc(OC2CCN(Cc3ccc(F)cc3)CC2)c(Cl)c1)c1ccccc1
- inhibition [1]: -3.58%
- inhibition [2]: 0.82%
- inhibition [3]: 6.06%

SMILES: CCN(CC)CCNc1c2ccc(Cl)cc2nc2ccc(OC)nc12
- inhibition [1]: 3.46%
- inhibition [2]: 3.09%
- inhibition [3]: 3.99%

SMILES: Clc1ccc2c(NN=Cc3ccccc3)ccnc2c1
- inhibition [1]: 7.48%
- inhibition [2]: 6.89%
- inhibition [3]: 7.07%

SMILES: Cc1nc2c(c(C)nn2C(C)(C)C)c(C)c1CCC(=O)Nc1ccc(CN2CCCC2)cc1
- inhibition [1]: 9.93%
- inhibition [2]: 6.16%
- inhibition [3]: 5.29%

SMILES: CN=C(N)c1ccc(NC(=O)C=Cc2ccc(C(=O)Nc3ccc(C(N)=NC)cc3)cc2)cc1
- inhibition [1]: 9.91%
- inhibition [2]: 15.9%
- inhibition [3]: 4.6%

SMILES: Cc1cc(F)ccc1-c1nc(NCCCN2CCCC2=O)nc2c1ccc(=O)n2-c1c(F)cccc1F
- inhibition [1]: 15.4%
- inhibition [2]: 12.9%
- inhibition [3]: 11.1%

SMILES: CC(C)(C)C(=O)Nc1ccc(C(=O)Nc2cccc(-c3nc4ccccc4[nH]3)c2)cc1
- inhibition [1]: 1.87%
- inhibition [2]: 0.85%
- inhibition [3]: -0.79%

SMILES: CC1CC(NCCCNc2cc(=O)c3ccccc3[nH]2)c2c(Cl)c(Cl)cc(Cl)c21 (stereo not given)
- inhibition [1]: 5.21%
- inhibition [2]: 3.08%
- inhibition [3]: 1.22%

SMILES: CC1(C)NC(N)=NC(=N)N1OCCSCc1cc(Cl)sc1Cl
- inhibition [1]: 6.6%
- inhibition [2]: 7.38%
- inhibition [3]: 2.82%

SMILES: OC(CNc1ccnc(Nc2cccc(Cl)c2)n1)c1cccc(C(F)(F)F)c1 (stereo not given)
- inhibition [1]: 14.4%
- inhibition [2]: 11.6%
- inhibition [3]: 4.06%

SMILES: Cc1ccc(C)c(Cn2ccc3nc(Cl)nc(Cl)c32)c1
- inhibition [1]: 7.99%
- inhibition [2]: 5.11%
- inhibition [3]: 0.45%

SMILES: Cc1ccc(NC(=O)c2cnc(N3CCN(c4ccncc4)CC3)c(Cl)c2)cc1
- inhibition [1]: 42.8%
- inhibition [2]: 16.1%
- inhibition [3]: 17.1%

SMILES: CC(C)(C)c1ccc(S(=O)(=O)Nc2ccccc2Cn2nc(N3CCNCC3)ccc2=O)cc1
- inhibition [1]: 8.03%
- inhibition [2]: 7.83%
- inhibition [3]: 8.79%

SMILES: COc1ccccc1-c1csc(C(=O)NC2CCCCN(Cc3ccc(C(C)(C)C)cc3)C2)c1 (stereo not given)
- inhibition [1]: 2.42%
- inhibition [2]: 1.58%
- inhibition [3]: 2.61%

SMILES: CC1(C)NC(N)=NC(=N)N1OCCCNC(=O)c1ccc(C(=O)NCCCON2C(=N)N=C(N)NC2(C)C)cc1
- inhibition [1]: 0.28%
- inhibition [2]: 0.77%
- inhibition [3]: 1.51%

SMILES: O=C(Cn1c(CCc2cccc(F)c2F)nc(=O)c2ccccc21)N(Cc1ccc(-c2ccc(C(F)(F)F)cc2)cc1)C1CCN(C2CCSCC2)CC1
- inhibition [1]: 1.28%
- inhibition [2]: -2.32%
- inhibition [3]: 3.92%

SMILES: COc1ccccc1N1CCN(c2cccc(F)c2C#N)CC1
- inhibition [1]: 8.24%
- inhibition [2]: 6.93%
- inhibition [3]: 6.12%

SMILES: O=C(NCC(NCCCNc1cc(=O)c2ccccc2[nH]1)c1cc(Br)cc(Br)c1)C1=CCCC1 (stereo not given)
- inhibition [1]: 3.18%
- inhibition [2]: 4.82%
- inhibition [3]: 5.79%

SMILES: FC(F)(F)c1ccc(/C=C/c2cncnc2Nc2ccc3[nH]c(Cc4ccccc4)nc3c2)cc1
- inhibition [1]: 4.97%
- inhibition [2]: 6.03%
- inhibition [3]: 3.94%

SMILES: Cc1ccccc1Nc1nc(NCCc2ccccc2)nc2ccccc12
- inhibition [1]: 49.2%
- inhibition [2]: 37.4%
- inhibition [3]: 18.3%

SMILES: N#Cc1cccc(C(=O)Nc2cccc(-c3ccc(C(=O)NCCCN4CCOCC4)cc3)c2)c1
- inhibition [1]: 6.85%
- inhibition [2]: 5.61%
- inhibition [3]: 5.11%

SMILES: Cc1cc(NCCC(=O)Nc2ccccc2)nc(NCCOc2ccccc2)n1
- inhibition [1]: -0.01%
- inhibition [2]: -0.67%
- inhibition [3]: -1.58%

SMILES: COc1ccc(C2=[N+]([O-])c3ccccc3C2=O)cc1
- inhibition [1]: 0.97%
- inhibition [2]: 0.24%
- inhibition [3]: -0.74%

SMILES: O=C(NC1CC1)c1ccc(N2CCC(COc3cccc(F)c3)CC2)nc1
- inhibition [1]: 5.26%
- inhibition [2]: 4.16%
- inhibition [3]: 6.94%

SMILES: COc1cc(F)c2ncc(Cl)c(C(O)CN3CCC(NC(=O)c4ccc5c(c4)NC(=O)CS5)CC3)c2c1 (stereo not given)
- inhibition [1]: 8.37%
- inhibition [2]: 7.69%
- inhibition [3]: 4.11%

SMILES: CC(C)c1ccc(CN(C)CCCCNC(=O)c2ccc(NC(=O)c3ccc(Cl)cc3)cc2)cc1
- inhibition [1]: -0.05%
- inhibition [2]: -0.96%
- inhibition [3]: -1.07%

SMILES: NC1=NC2(CCCCC2)N(OCCCCCCCCNc2nc(N)nc(N)n2)C(N)=N1
- inhibition [1]: 4.34%
- inhibition [2]: 5.05%
- inhibition [3]: 5.12%

SMILES: Oc1ccc2[nH]c(-c3cccc(F)c3)nc2c1CN1CCC(O)(c2ccccc2)CC1
- inhibition [1]: 3.21%
- inhibition [2]: 4.5%
- inhibition [3]: 1.7%

SMILES: CC(O)C1CCCCN1C(=O)c1ccc(-c2ccc(-c3nc4cc(F)ccc4[nH]3)cc2)cc1 (stereo not given)
- inhibition [1]: 3.95%
- inhibition [2]: 3.23%
- inhibition [3]: 3.6%

SMILES: CN1CCN(c2ccc(-c3cccc(NC(=O)c4cccc(Cl)c4)c3)nn2)CC1
- inhibition [1]: 2.62%
- inhibition [2]: 1.54%
- inhibition [3]: 3.23%

SMILES: c1ccc(CN2CCC(NCc3ccc(-c4ccc(CNCc5cccnc5)cn4)cc3)CC2)cc1
- inhibition [1]: 3.27%
- inhibition [2]: 2.84%
- inhibition [3]: 3.77%

SMILES: CC(CN(C)C)Oc1ccc2nc(-c3cccc(OCc4ccccc4)c3)[nH]c2c1C#N (stereo not given)
- inhibition [1]: -1.18%
- inhibition [2]: 0.94%
- inhibition [3]: 0.08%

SMILES: CCOc1ccc(C(=O)Nc2cc(Br)c3c(c2)CNCC3)cc1C#N
- inhibition [1]: 6.36%
- inhibition [2]: 5.03%
- inhibition [3]: 5.78%

SMILES: COc1cc2nc(NC3CCN(Cc4ccccc4)CC3)nc(N)c2cc1OC
- inhibition [1]: 3.62%
- inhibition [2]: 2.22%
- inhibition [3]: 13%

SMILES: COc1cccc(CNC(=O)[C@@H]2CN(C(=O)c3ccccc3)CCN2)c1
- inhibition [1]: -0.92%
- inhibition [2]: 0.03%
- inhibition [3]: 0.71%
